The values that follow come from PubChem BioAssay (EPA / NIEHS).

Calls of active or inactive are those of the source. The calls were made as follows: active = hit-call score of the fitted dose curve at least 0.9, where 1 is the maximum; inactive = score below 0.9.

Read-out in this assay: Tumor necrosis factor receptor superfamily member 6 (Homo sapiens) (UniProt P25445)
Description: LTEA_HepaRG_FAS: Life Technologies and Expression Analysis (LTEA) Assay for Fas cell surface death receptor (FAS) using HepaRG (AID 2283447). As to conditions: mRNA level, 48 h; actives raise or lower the signal. The method, then:
LTEA_HepaRG is a cell based, multiplexed-readout assay that uses HepaRG, a human liver cell line, with measurements taken at 48 hours after chemical dosing on a 96-well plate.LTEA_HepaRG_FAS is one of 102 assay component(s) measured in the LTEA HepaRG cell culture assay. It is a marker of Cell proliferation, survival, death.Data from the assay component LTEA_HepaRG_FAS was analyzed into 1 endpoint. This assay endpoint, LTEA_HepaRG_FAS, was analyzed with bidirectional fitting relative to DMSO as the negative control and baseline of activity. Using a type of inducible reporter, measures of mRNA induction for gain or loss-of-signal activity can be used to understand regulation of transcription factor activity. To generalize the intended target to other relatable targets, this assay endpoint is annotated to the cytokine receptor intended target family, where the subfamily is TNF receptor.
A total of 1060 chemcials from the ToxCast library were tested in eight-point concentration-response experiments. Cell culture and cytotoxicity assays were conducted at Thermo Fisher Scientific's Custom Services facility (Madison, WI). A single lot of human HepaRG cells (Thermo Fisher Scientific, Frederick, MD) was used for the cell culture experiments. 96-well format collagen type I coated plates of human HepaRG cells were prepared using established methods. Briefly, cryopreserved HepaRG cells were thawed, plated at a density of approximately 100,000 cells/well in HepaRG Thaw, Plate, and General Purpose media (HPRG770, Thermo Fisher Scientific), and incubated for 48 hours. 0.5% DMSO was selected as vehicle control to balance the requisite need of DMSO in HepaRG cultures to maintain differentiation (for example, baseline metabolism, proportions of hepatocytes vs. cholangiocytes), while enabling further hepatic receptor pathway activation (for example, PXR and CAR) in response to chemical exposure. 48 hours after plating, the culture medium was replaced with HepaRG Serum-Free Incudtion Media. Cells were exposed to each test chemical in duplicate and maintained in CO2 incubators for another 48 hours. Chemical plates were thawed to room temperature and 200x concentrations of treatment groups were prepared. 8-point conentration-reponse curves were made with the highest exposure at 100 uM, followed by half-log dilutions, all in 0.5% DMSO. Each test plate contained variouse controls, induction positive controls (1mM phenobarbital), cytotoxicity positive controls ([…] aflatoxin B1), vehicle controls (0.5% DMSO), and total lysis controls (0.5% DMSO). Cell morphology images were taken using an Essen IncuCyte FLR automated microscope, with six 96-well plates imaged in about 24 minutes. Images were captured and exported and JPEG files. Spent culture media was transfered to black-well plates for the LDH assay, and remaining media was sorted at -80 C for later use. Cells were treated with RLT buffer and frozen until shipped for gene expression analysis. Total RNA was isolated from the cell suspension in 75 uL of Buffer RLT (Qiagen, Germantown, MD 20874) by Quintiles/Expression Analysis (Durham, NC) using a custom isolation procedure. Total RNA from each plate well was transferred to a preamplification plate. Fluidigm's 96.96 Dynamic ArrayTM (Fluidigm, Amsterdam, the Netherlands) technology was used for gene expression analyses by quantitative reverse transcription polymerase chain reaction (qRT-PCR, performed by Quintiles/Expression Analysis, Durham, NC)89. Standard TaqManTM Assays (Applied Biosystems/ThermoFisher Scientific, Foster City, CA) were used to assess the expression of 93 genes selected based on their selectivity and sensitivity to important hepatic receptors known to be modulated by environmental chemicals; importance in human hepatocyte functionality; and hepatotoxicity. […]
For the compound `Cn1c(=O)cc(Oc2ccc(F)cc2F)c2cnc(NCC(C)(C)O)nc21`, the compound was called inactive.
Still for that read-out and setting: next, `CC(C)=CCC/C(C)=C\CO`: “inactive”.
A word on the AC50: it is the midpoint of the concentration-response curve, whichever way the signal moves. For the compound `O=C(OC[C@H]1O[C@@H](OC(=O)c2cc(O)c(O)c(OC(=O)c3cc(O)c(O)c(O)c3)c2)[C@H](OC(=O)c2cc(O)c(O)c(OC(=O)c3cc(O)c(O)c(O)c3)c2)[C@@H](OC(=O)c2cc(O)c(O)c(OC(=O)c3cc(O)c(O)c(O)c3)c2)[C@@H]1OC(=O)c1cc(O)c(O)c(OC(=O)c2cc(O)c(O)c(O)c2)c1)c1cc(O)c(O)c(OC(=O)c2cc(O)c(O)c(O)c2)c1`, the AC50 was 7.03 µM (active).
For the compound `CNS(=O)(=O)c1cc(C(=O)N2CCC(CCN3C4CCC3CC(n3c(C)nc5ccccc53)C4)(c3cccc(F)c3)CC2)c(Cl)cc1F` (stereo not given), the compound was called inactive.
On to `O=C(CCCCCCCCc1cccnc1)N1CCC(C=C(c2ccccc2)c2ccccc2)CC1`, for which the AC50 was 50 µM (active).
For `Cc1ccc(C)c(O)c1`, the compound was called inactive.
Still for that read-out and setting: the entry for `C[C@](N)(Cc1ccc(O)c(O)c1)C(=O)O` is “inactive”; for `Nc1cccc(N)c1` it is “inactive”.
Still for that read-out and setting: the entry for `CC1(C)C(=O)N(Br)C(=O)N1Br` is “inactive”.
Still for that read-out and setting: next, `CCCC(=O)OCC`: “inactive”; `CCCN(C1CCN(C(=O)C2CCNCC2)CC1)[C@@H]1CCc2ccc(OC)cc2C1`: “inactive”.
Take `O=c1n(CC2CO2)c(=O)n(CC2CO2)c(=O)n1CC1CO1` (stereo not given): the half-maximal activity concentration (AC50) was 89.1 µM (active).
As to `CCCCCCCCO`, the call was inactive.
Same read-out and setting: next, `NC(=O)NO`: “inactive”; `Cc1ccc(O)cc1`: “inactive”.
On the same count and under the same terms, next, `COC(=O)c1c(Cl)c(Cl)c(C(=O)OC)c(Cl)c1Cl`: “inactive”; `CC/C(=C\C(=N/O)C(N)=O)C(C)[N+](=O)[O-]` (stereo not given): “inactive”.
The same measure, in the same setting: next, `CC(C)(O)c1coc(S(=O)(=O)NC(=O)Nc2c3c(cc4c2CCC4)CCC3)c1`: “inactive”; `CCOCCO`: “inactive”; `Cc1ccc(N)cc1O`: “inactive”.
For the compound `CC[C@H](C)C(=O)O[C@H]1C[C@@H](C)C=C2C=C[C@H](C)[C@H](CC[C@@H]3C[C@@H](O)CC(=O)O3)[C@H]21`, the outcome was inactive.
For `CCCCCCc1ccc(O)cc1O`, the outcome was inactive.
Still for that read-out and setting: next, `O=C(O)c1cccc(Oc2ccccc2)c1`: “inactive”; `CC(C)=CCCC(C)CCO` (stereo not given): “inactive”.
On the same count and under the same terms, the entry for `O=C(NS(=O)(=O)/C=C/c1ccccc1)c1ccc(F)cc1Cl` is “inactive”.
Take `COc1cccc(-c2ccc(/C=C\CN3CCCCCC3)cc2Cl)c1`: the AC50 was 77.5 µM (active).
On the same count and under the same terms, next, `CN(C)c1ccc(Cc2ccc(N(C)C)cc2)cc1`: 50 µM (active).
Consider `CC(=O)c1ccc2c(c1)[C@H](NC(=O)c1ccc(F)cc1)[C@@H](O)C(C)(C)O2`, for which the call was inactive.
On the same count and under the same terms, the entry for `CNCc1ccc(NC(=O)c2c[nH]c3c2C(=O)CCC3)cc1` is “inactive”.
On the same count and under the same terms, the entry for `CC(C)c1cccc(C(C)C)c1N1C(=O)c2ccc(O)cc2C1=O` is “inactive”.
Consider `Cc1[nH]cnc1C[C@H]1CCc2c(C)c3ccccc3n2C1=O`, for which the AC50 is 69.3 µM (active).
Take `Fc1ccccc1[C@@H](F)COC1CCC(Nc2ncnc3[nH]ncc23)CC1` (stereo not given in full): the compound was called inactive.
For the compound `CCc1cc(SCc2sc(-c3ccc(C(F)(F)F)cc3)nc2CN2CCN(c3ccc(OC)cc3)CC2)ccc1OCC(=O)O`, the AC50 is 26.2 µM (active).
Same read-out and setting: next, `CCN(C(=O)c1cc(C)cc(OC[C@H](C)Nc2ccncc2)c1)C(C)C`: 8.02 µM (active).
For `CC[C@H]1CC[C@H](NCc2cc3c(cc2OC)[C@H]2C[C@H]2C(=O)N3C)[C@H](c2ccccc2)N1`, the compound was classed as inactive.
Still for that read-out and setting: next, `COc1ccc(/C=C/S(=O)(=O)NC(=O)c2ccc(C)cc2Cl)cc1`: “inactive”.
On the same count and under the same terms, the entry for `O=C(O)CC(O)C(=O)O` (stereo not given) is “inactive”; for `CC(=O)OCCC(C)C` it is “inactive”; for `Cc1c(-c2cccnc2)c2ccccc2n1CCCCC(=O)O` it is “inactive”.
Still for that read-out and setting: the entry for `O=C(O)CCN(C1(C(=O)NO)CCCC1)S(=O)(=O)c1ccc(Oc2ccc(F)cc2)cc1` is “inactive”.
